High-throughput results as filed in PubChem BioAssay.
PLK1 PBD inh – Plk1 (human) PBD binding inhibition; inhibition, %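 (tested at about 20 µM)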; 97,000 tested, 0.13% active; Plk1 PBD phosphopeptide binding, fluorescence polarization; in the data active = inhibition above about 34%, passing the limit was not always enough
Target sequence (P53350 whole entry, looked up): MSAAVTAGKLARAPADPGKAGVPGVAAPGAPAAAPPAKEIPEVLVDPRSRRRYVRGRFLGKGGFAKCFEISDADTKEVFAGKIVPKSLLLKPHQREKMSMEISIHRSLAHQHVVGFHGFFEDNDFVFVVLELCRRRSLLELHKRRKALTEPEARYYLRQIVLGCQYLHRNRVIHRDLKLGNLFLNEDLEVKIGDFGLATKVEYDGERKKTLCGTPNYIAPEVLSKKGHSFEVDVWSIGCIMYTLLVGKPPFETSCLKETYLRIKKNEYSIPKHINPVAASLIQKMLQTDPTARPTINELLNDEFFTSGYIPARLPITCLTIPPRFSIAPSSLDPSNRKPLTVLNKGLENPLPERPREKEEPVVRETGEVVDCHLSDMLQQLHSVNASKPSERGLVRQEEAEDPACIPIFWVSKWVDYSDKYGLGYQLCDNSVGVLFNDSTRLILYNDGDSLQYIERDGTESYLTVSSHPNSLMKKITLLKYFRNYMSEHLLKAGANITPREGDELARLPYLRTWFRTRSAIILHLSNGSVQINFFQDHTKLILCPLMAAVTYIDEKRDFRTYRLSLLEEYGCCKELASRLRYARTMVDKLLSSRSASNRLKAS
FAK blocker – inhibitors of human focal adhesion kinase | 97,000 tested, 0.84% active | inhibition, %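 (tested at 7 µM)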 | biochemical FAK kinase activity assay | AID 727 | Q05397; in the data active = inhibition above about 19%;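 also: 0% = DMSO and 100% = reference compound high control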
EphB4 antag – antagonists of human EphB4-ephrin-B2 interaction; P54760; EphB4 LBD / TNYL-RAW-Alexa532 peptide, fluorescence polarization; inhibition, % at 7 µM; 97,000 tested, 0.15% active; AID 720;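 active = inhibition above the screen-wide mean inhibition plus 3 SD, cut at about 15% in these data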;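 also: 0% = DMSO wells and 100% = excess unlabeled TNYL-RAW peptide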
PLK1 kinase inh – blocks human PLK1 kinase activity | recombinant PLK1 kinase, TR-FRET peptide phosphorylation | inhibition, % at 10 µM | 97,000 tested, 0.53% active | AID 619;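 active = inhibition of 50% or more in the single-concentration screen; inactive = inhibition below 50%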;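 also: 0% = DMSO max control and 100% = H-89 dihydrochloride min control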
Smad3 FoxH1 inh – blocks human Smad3 binding to FoxH1 peptide; inhibition, % at 25 µM; 88,000 tested, 0.29% active; TR-FRET Smad3/Dy647-FoxH1 peptide binding, europium anti-His;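 active = compounds that reduce the energy-transfer binding signal between the protein and its labelled peptide by more than half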;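 also: 0% = Smad3 plus labelled peptide maximal FRET and 100% = peptide-only background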
Starred values were filed as active, the others as inactive; [ ] = dose if it differs, or a comment. An excerpt weighted towards active compounds, which were near 1.6% of everything screened.

`c1ccc2sc(SCN(C3CCCCC3)C3CCCCC3)nc2c1` gave Smad3 FoxH1 inh 62*.
For COCCNC(=O)CS(=O)(=O)Cc1nc(-c2ccc(C)cc2)oc1C the results were PLK1 PBD inh 16, FAK blocker 3, EphB4 antag 0, PLK1 kinase inh 67* and Smad3 FoxH1 inh 2.
`CCCCN(C)C(=O)c1cn(CC)c2ccc(S(=O)(=O)N(C)C)cc2c1=O` gave PLK1 PBD inh 0, FAK blocker 10, EphB4 antag 0, PLK1 kinase inh 59* and Smad3 FoxH1 inh 0.
For Cc1cc(C)cc(C(=O)N2CC(C)OC(C)C2)c1 (stereo not drawn) the results were PLK1 PBD inh -14, FAK blocker -1, EphB4 antag 4, PLK1 kinase inh -5 and Smad3 FoxH1 inh 9.
For Oc1ccccc1-c1nc(N2CCCC2)c2ccccc2n1 the results were PLK1 PBD inh -17, FAK blocker -1, EphB4 antag 0, PLK1 kinase inh inactive and Smad3 FoxH1 inh 55*[fluorescence artefact?].
`Cc1oc(-c2ccc(Cl)cc2)nc1CN1CCC(C(=O)N2CCN(Cc3ccccc3)CC2)CC1` gave PLK1 PBD inh -11, FAK blocker 4, EphB4 antag -1, PLK1 kinase inh 59* and Smad3 FoxH1 inh -5.
Screening CC(C)(C)C1CCC2(CC1)NC(=S)N(c1ccccc1)N2 (stereo not drawn) returned PLK1 PBD inh 19, FAK blocker -1, EphB4 antag 1, PLK1 kinase inh -11 and Smad3 FoxH1 inh 25.
Screening Cc1cccc(OCc2nc(C#N)c(N3CC(C)CC(C)C3)o2)c1 (stereo not drawn) returned PLK1 PBD inh 9, FAK blocker 4, EphB4 antag 1, PLK1 kinase inh 61* and Smad3 FoxH1 inh 2.
`Nc1nc(N)c2[nH]cnc2n1` (tested in a mixture with another compound) gave Smad3 FoxH1 inh -3.
For N[C@@H](CC1=CS(=O)(=O)c2ccc(Cl)cc21)C(=O)O the results were Smad3 FoxH1 inh 77*.
CCN(CC)CCCn1c(C)cc2c(c1=O)C(c1cc(OC)c(OC)cc1OC)C(C#N)=C(N)O2 (stereo not drawn) was read as PLK1 PBD inh 19, FAK blocker 3, EphB4 antag 11, PLK1 kinase inh -7 and Smad3 FoxH1 inh -13.
Screening O=C(O)CCCNc1cc(N2CCC3(CC2)OCCO3)c2noc3c2c1C(=O)c1ccccc1-3 returned PLK1 PBD inh 7, FAK blocker 1, EphB4 antag 2, PLK1 kinase inh 36 and Smad3 FoxH1 inh 98*[fluorescence artefact?].
`Cc1cc(C)c(S(=O)(=O)n2ccc(-c3ccc(OCCN(C)c4ccccn4)cc3)n2)c(C)c1` gave PLK1 PBD inh -38, FAK blocker -2, EphB4 antag 0 and PLK1 kinase inh -1.
Cc1ccc([N+](=O)[O-])cc1N=C(c1cccc(Br)c1)N1CCOCC1 was read as PLK1 PBD inh -16, FAK blocker -1, EphB4 antag -1 and PLK1 kinase inh -14.
`Cc1cccc(CSc2nc(N)c(C#N)c(-c3cccs3)c2C#N)c1` gave PLK1 PBD inh -5, FAK blocker -1, EphB4 antag 17*, PLK1 kinase inh -10 and Smad3 FoxH1 inh -2.
CCOc1ccc(NC(=O)C2CCN(C(=O)NC3CCCCC3)CC2)cc1 was read as PLK1 PBD inh -7, FAK blocker -2, EphB4 antag -3, PLK1 kinase inh 52* and Smad3 FoxH1 inh 0.
Screening O=C(Nc1c(-c2ccccc2)nc2sccn12)c1ccccc1 returned Smad3 FoxH1 inh 51*.
COc1ccc2oc(C(=O)CCC(=O)O)c(N)c2c1 was read as PLK1 PBD inh 12, FAK blocker -9, EphB4 antag -8, PLK1 kinase inh 63* and Smad3 FoxH1 inh 0.
C[C@@]12C[C@H](O)[C@@H]3[C@H](CCC4=CC(=O)CC[C@]43C)[C@H]1CC[C@H]2c1csc(N)n1 was read as Smad3 FoxH1 inh 15.
Screening O=C(CSc1nnnn1Cc1ccccc1)Nc1ccc2c(c1)OCO2 returned PLK1 PBD inh -18, FAK blocker 2, EphB4 antag 18*, PLK1 kinase inh -12 and Smad3 FoxH1 inh -2.
Screening Cc1ccccc1-n1ncc2c(SCC(=O)N3c4ccccc4CC3C)ncnc21 (stereo not drawn) returned PLK1 PBD inh -31, FAK blocker -3, EphB4 antag 0 and PLK1 kinase inh -1.
Screening N#CC1=C2SCN(c3ccccc3)CN2C(=O)CC1c1ccccc1Cl (stereo not drawn) returned PLK1 PBD inh 8, FAK blocker -1, EphB4 antag 3, PLK1 kinase inh 56* and Smad3 FoxH1 inh 9.
Cc1cccc(Nc2ncnc3nc[nH]c23)c1C was read as PLK1 PBD inh -41, FAK blocker -2, EphB4 antag 0 and PLK1 kinase inh 56*.
Screening Cc1ccn2c(NC(=O)c3ccco3)c(-c3ccccc3)nc2c1 returned PLK1 PBD inh -4, FAK blocker -3, EphB4 antag 0, PLK1 kinase inh -8 and Smad3 FoxH1 inh -1.
COc1cc(C(=O)Nc2nc3ccc4nc(C)sc4c3s2)cc(OC)c1OC was read as PLK1 PBD inh -12, FAK blocker -2, EphB4 antag 2, PLK1 kinase inh -17 and Smad3 FoxH1 inh -4.
COc1cc(C)cc2c(-c3c(O)cc(O)c4c3C[C@H](C)N[C@@H]4C)cc(-c3cc(-c4c(O)cc(O)c5c4C[C@H](C)N[C@@H]5C)c4cc(C)cc(OC)c4c3O)c(O)c12 was read as Smad3 FoxH1 inh 4.
Screening O=C(O)c1cccc(NC(=S)NC(=O)C(c2ccccc2)c2ccccc2)c1 returned PLK1 PBD inh 32, FAK blocker 2, EphB4 antag 0 and PLK1 kinase inh -10.
`O=C(Nc1cccc(Cl)c1Cl)c1ccncc1` gave PLK1 PBD inh -31, FAK blocker -2, EphB4 antag 0, PLK1 kinase inh 54* and Smad3 FoxH1 inh -1.
Nc1ncnc2nn([C@H]3O[C@@H](CO)[C@H](O)[C@H]3O)nc12 was read as Smad3 FoxH1 inh -4.
`CCNc1ccc2noc3c2c1C(=O)c1ccccc1-3` gave PLK1 PBD inh 7, FAK blocker 49*, EphB4 antag 95*[fluorescence artefact?], PLK1 kinase inh 14 and Smad3 FoxH1 inh 4.
CCCCCCNC(=O)c1cc(-c2ccco2)nc2ccccc12 was read as PLK1 PBD inh -1, FAK blocker 20*, EphB4 antag 5, PLK1 kinase inh -10 and Smad3 FoxH1 inh 6.
For COc1cc2c(cc1OC)C1=C(C#N)CN(CC(=O)O)CN1CC2 the results were PLK1 PBD inh 28, FAK blocker 2, EphB4 antag 4, PLK1 kinase inh 61* and Smad3 FoxH1 inh -6.
Screening O=C(Cc1ccc(NS(=O)(=O)c2ccc(F)cc2)cc1)NCc1ccccc1 returned PLK1 PBD inh -23, FAK blocker 1, EphB4 antag 1, PLK1 kinase inh 0 and Smad3 FoxH1 inh 6.
Screening COC(=O)c1ccc(NC(=O)CN2CCN(c3cccc(Cl)c3)CC2)cc1 returned PLK1 PBD inh -3, FAK blocker 4, EphB4 antag 17*, PLK1 kinase inh -6 and Smad3 FoxH1 inh -2.
For COCCOC(=O)c1c(C)oc2ccc(NS(=O)(=O)c3ccccc3)cc12 the results were PLK1 PBD inh -25, FAK blocker 2, EphB4 antag -2, PLK1 kinase inh -14 and Smad3 FoxH1 inh 1.
Cn1c(=O)c(NCCc2ccccc2)c2c3c(cccc31)C(=O)c1ccccc1-2 was read as PLK1 PBD inh -207, FAK blocker 3, EphB4 antag 119*[fluorescence artefact?], PLK1 kinase inh -152 and Smad3 FoxH1 inh 11.
